Reference: ChEMBL document CHEMBL4513216, “Probing the Open Global Health Chemical Diversity Library for Multistage-Active Starting Points for Next-Generation Antimalarials” (ACS Infect Dis, 2020)
About 2,700 (4%) of roughly 68,000 compounds showed an effect of 50% or more. For the sample, strong results were picked, then their nearest neighbours and some compounds at random.

tested on: Plasmodium berghei; assay: Screen against P. berghei liver stage (PbLuc), transformed with Luciferase, at 2uM; type: functional, HepG2; conditions: tested at 2 uM

Compound | INHIBITION [%]
CCOC(=O)C(C)Nc1cccc(COCc2ccco2)c1 (stereo unspecified) | -5.44
O=c1[nH]c2nc(N3CCCC3)ncc2c(=O)n1-c1cccc(F)c1 | 22.51
O=C(NCc1nnc2ccccn12)N1CCc2sccc2C1 | 30.31
Cc1cnc(N)c(C(=O)C2CCN(C(=O)c3cnc(C)nc3C)CC2)c1 | 69.08
CN(C)C(=O)N1C[C@H]2CN(Cc3cccc(F)c3)C(=O)[C@H]2C1 | 18.8
COc1cccc(CN2CCC3(CCN(c4ncc(C)cn4)CC3)C2)c1 | 13.26
CS(=O)(=O)NCC(=O)N[C@H]1CN(CC2CC2)C[C@@H]1c1ccccc1 | 48.93
CCc1nc(CN(C)C2CCN(CCc3ccncc3)C2)no1 (stereo unspecified) | -11.16
O=C1CCC2(CCN(Cc3cscn3)CC2)CN1CC1CCCO1 (stereo unspecified) | 40.47
COc1ccc(CN2CCC[C@@H]3CN(C(=O)c4ccco4)C[C@@H]32)cc1 | -24.31
CCn1cc(CNc2ccc(F)c(N3CCCS3(=O)=O)c2)cn1 | 67.51
Cc1ccc(N2CCN(C(=O)CCc3n[nH]c(C)n3)CC2=O)cc1 | 19.75
COC(=O)c1ccc2ccn(CC3COCCO3)c(=O)c2c1 (stereo unspecified) | 21
COCc1nc(C(=O)N2CCCC(n3ccnc3C)C2)cs1 (stereo unspecified) | 53.69
CNc1oc(-c2cc(S(=O)(=O)N3CCCC3)c(C)o2)nc1C#N | -49.59
Cc1cc(CN(C)C(=O)C(c2cccnc2)N2CCOCC2)n[nH]1 (stereo unspecified) | 39.92
N#Cc1cccc(N2CCCC3(CCC(=O)N(C4CCCC4)C3)C2)n1 (stereo unspecified) | -11.07
CCc1noc(CS(=O)(=O)Cc2ccccc2Cl)n1 | 61.32
Cn1ncnc1NCc1ccccc1Cl | 6.75
CN(Cc1cn2c(n1)CN(Cc1ccc(F)cc1)CC2)Cc1ccco1 | 9.98
CC(NCC1CCN(CCO)CC1)c1ccc(OC(F)(F)F)cc1 (stereo unspecified) | 47.68
COCCC1(CNC(=O)NCC2CCCS2)CCCC1 (stereo unspecified) | 55.39
COc1ccc(C)cc1CN1CCN(Cc2nccn2C)C(C)C1 (stereo unspecified) | 50.61
Cn1cc(-c2nc(CN3CCN(CCO)CC3)cs2)cn1 | 53.03
O=C(CN1CCc2cncnc2C1)N1CCc2sccc2C1 | -27.59
CC(C)(C)Oc1ccc(NCC(=O)NCc2ccco2)cc1 | -62.92

Compound | INHIBITION [%]
CCS(=O)(=O)NC1CCCN(c2ccc(F)cc2C)C1=O (stereo unspecified) | -13.11
COc1ncc(-c2ccc(C(N)=O)cc2)c(OC)n1 | 29.41
CC(NCC1CCN(CCO)CC1)c1ccc(Cl)cc1 (stereo unspecified) | 56.49
CN1CCCC1CCn1ccnc1-c1nc(-c2ccccc2)no1 (stereo unspecified) | 17.37
O=c1cc(N2CCCC2)cnn1CC(F)F | 18.81
Nc1nnc(SCC(=O)c2cc3c(cc2Cl)NC(=O)C3)s1 | 9.42
Cc1cnc(CNc2ncc(C)c(-c3cnn(C)c3)n2)cn1 | -20.35
Cc1nnc(NC(=O)c2c3c(nn2C2CCS(=O)(=O)C2)CCC3)s1 (stereo unspecified) | 48.68
CN(C)C(=O)c1ccn(-c2ccc3ccccn23)n1 | 6.35
N[C@@H]1CCC[C@@H](Oc2ccc(F)cc2Oc2ccccc2)[C@@H]1O | 61.99
Cn1cccc1C(=O)N1CCN(CC2CC2)c2ncccc2C1 | 8.13
O=C(CN1C=Nc2ccccc2S1(=O)=O)NCCc1cccs1 | 6.12
CN(C(=O)c1ccc[nH]1)C1CC(=O)N(Cc2ccccc2)C1=O (stereo unspecified) | 29.91
Cc1cc(C[C@@H]2COC[C@@H]2NC(=O)CN2CCc3ccccc3C2)on1 | 54.49
Cc1cc(NC2CCc3ncnn3C2)n2nc(C(F)(F)F)nc2n1 (stereo unspecified) | -30.02
CN(Cc1ccc(Cl)s1)C(=O)c1ccccc1OCC(N)=O | 54.75
CC(C)(C)CN1CCC[C@H]1c1nc(-c2cncnc2N)no1 | -10.21
Cc1ccc(CN2CCc3ncnc(-c4ccc(F)cc4)c3CC2)o1 | -23.71
N#Cc1c(Cl)nsc1NCc1cccnc1OCC(F)(F)F | 5.94
Cc1ccc(N2CCC3(CN(Cc4cccs4)CCC3(F)F)C2)nn1 (stereo unspecified) | -17.41
CCc1nc(C)c(CN2CCN(c3ncnc4scc(C)c34)CC2)[nH]1 | -33.43
OCCn1nccc1C1CCN(CCOc2ccccc2)CC1 | 39.72
O=C(c1sccc1C1CC1)N1CCN(c2nccs2)CC1 | -15.54
Cc1nc(-c2cc(C(=O)O)co2)cs1 | 9.95
CCn1cc(N)c(-c2nnc3n2CCCC3)n1 | -37.89
